PubChem BioAssay AID1979 (Broad Institute, 2009)
The whole screen tested about 300,000 compounds, of which about 1,700 (0.57%) were called active. Roughly 2% stayed inconclusive and do not appear here.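 How the source made its calls: active means growth inhibition above about 58% in most replicates (limit read from the data, passing the limit was not always enough); inconclusive means exactly half the replicates above a set limit; inactive means most replicates below a set limit.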 The list comes from a sample in which actives are over-represented; it also holds similar structures and randomly drawn compounds.

Experiment: C. albicans growth inhibition with fluconazole, primary screen, CaCi-2 strain, Alamar Blue fluorescence (AID 1979);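 further: all wells also contain fluconazole at 8 µg/ml as a sub-toxic cotreatment; 0% = median of DMSO wells and 100% = median of geldanamycin control wells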
Settings: C. albicans CaCi-2 (fluconazole-resistant clinical isolate) + fluconazole, 48 h, active compounds read high, concentration not given here

Row | SMILES | growth inhibition
1 | Cc1ccc(NN=C2C(=O)OC(C)(C)OC2=O)c(C)c1 | -5.58% (inactive)
2 | COc1ccc2cc(S(=O)(=O)Nc3ccccn3)ccc2c1 | -0.283% (inactive)
3 | CC[n+]1cc(C)ccc1/C=C/c1ccc(N(C)C)cc1 | 79.2% (active)
4 | CCN1C(=O)[C@H]2[C@@H](c3ccc(C)cc3)N3C(=O)N(c4cccc(Br)c4)C(=O)[C@@]3(CC)[C@H]2C1=O | -1.61% (inactive)
5 | Cc1cccc(-n2nc3c(c2NC(=O)c2cc4ccccc4o2)CS(=O)(=O)C3)c1 | 7.71% (inactive)
6 | Cc1nc2ccccn2c(=O)c1NC(=O)c1cccs1 | 0.647% (inactive)
7 | O=C(CC(c1ccccc1)c1cc(Cl)ccc1O)NCCN1CCOCC1 (stereo not drawn) | -8.66% (inactive)
8 | COc1cc(C2NC(=O)NC(c3ccccc3)=C2C(C)=O)c(Br)cc1OCC(N)=O (stereo not drawn) | 6.65% (inactive)
9 | COc1cccc(C(=O)NNC(=O)/C=C/c2ccccc2)c1 | -14.4% (inactive)
10 | O=C(NCCN1CCOCC1)Nc1cccc(Cl)c1 | 10.7% (inactive)
11 | CCCn1c(C)cc(/C=C(\C#N)C(=O)OCC(=O)N(C)c2c(N)n(Cc3ccccc3)c(=O)[nH]c2=O)c1C | -1.38% (inactive)
12 | COc1ccc(-c2nnc(SCC(=O)Nc3cccnc3Cl)n2C)cc1 | 6.53% (inactive)
13 | COc1ccc(CCNc2cc(N3CCN(C(=O)c4ccccc4OC)CC3)ccc2[N+](=O)[O-])cc1OC | -7.13% (inactive)
14 | Cc1nnsc1C(=O)Nc1cccc(Cl)c1C | -1.12% (inactive)
15 | O=C(Nc1ccc(Br)cn1)c1ccc([N+](=O)[O-])o1 | 18.1% (inactive)
16 | COc1ccc(-n2nnnc2-c2nc3ccccc3s2)cc1 | -12.1% (inactive)
17 | COc1cccc(C(=O)NNC(=O)c2ccccc2Br)c1 | 110% (active)
18 | CCC(C)N(C(=O)COC(=O)c1nc(Cl)ccc1Cl)C1CCS(=O)(=O)C1 (stereo not drawn) | -0.955% (inactive)
19 | CCOC(=O)c1c(-c2ccccc2)oc2cc(Br)c(O)cc12 | 15.1% (inactive)
20 | CN(C(=O)CC(NC(=O)c1ccccc1)(c1ccccc1)c1ccccc1)c1ccccc1 | 91.8% (active)
21 | Oc1ccc(N=Nc2nccs2)c(O)c1 | 85.9% (active)
22 | Cc1ccc(CCN2CC(C(=O)NCCc3ccccc3)CC2=O)cc1 (stereo not drawn) | -6.78% (inactive)

Row | SMILES | growth inhibition
23 | Cc1ccc(CSCC(=O)N(C)CC(=O)Nc2cccc(F)c2)cc1 | -6.82% (inactive)
24 | CC1CC2=C(CC1/C=N/NC(N)=S)C(C)(C)CCC2 (stereo not drawn) | 26.2% (inactive)
25 | O=C(Nc1cc(Cl)ccc1N1CCOCC1)c1ccc(N2CCCC2=O)cc1 | 4% (inactive)
26 | S=c1[nH]nc(-c2cccs2)n1/N=C/c1cn(-c2ccccc2)nc1-c1ccc(Cl)cc1 | -0.57% (inactive)
27 | CCN(CC(=O)Nc1cc(Cl)ccc1C)C(=O)Cn1c(=O)cnc2ccccc21 | -1.02% (inactive)
28 | CC1CCCCN1S(=O)(=O)CCNC(=O)c1ccccc1 (stereo not drawn) | 0.685% (inactive)
29 | COc1ccc(NC(=O)c2cc(-c3ccc(C)cc3)on2)cc1 | 2.77% (inactive)
30 | COc1ccccc1NC(=O)COC(=O)c1ccccc1SCC(=O)N1CCCC1 | 4.29% (inactive)
31 | O=C(Nc1nnc(C2COc3ccccc3O2)o1)c1ccc(F)cc1 (stereo not drawn) | 85.8% (active)
32 | COc1cc(NS(=O)(=O)c2ccc3ccccc3c2)c2ncccc2c1 | 89.3% (active)
33 | Cc1c(C(=O)NC(C)C2CC3CCC2C3)cccc1[N+](=O)[O-] (stereo not drawn) | -2.33% (inactive)
34 | NC(=O)COc1ccc2c3c(c(=O)oc2c1)CCCCC3 | 122% (active)
35 | COc1ccc(C(=O)NNC(=S)NC(=O)c2ccccc2[N+](=O)[O-])cc1 | 5.98% (inactive)
36 | Oc1ccccc1CN1CCN(C(c2ccccc2)c2ccccc2)CC1 | -4.19% (inactive)
37 | COc1ccc(-c2cc(=O)oc3cc(OC(C)C(=O)NCC4CCC(C(=O)O)CC4)ccc23)cc1 (stereo not drawn) | -4.33% (inactive)
38 | O=C(N/N=C/c1ccccn1)c1cccnc1 | 6.91% (inactive)
39 | CCOc1cc(N2CCOCC2)c(OCC)cc1NC(=O)c1cc(C)nc2ccccc12 | -4.82% (inactive)
40 | COc1cccc(NC(=O)CN(C)C(=O)CSC(=S)N2CCCC2)c1 | -3.71% (inactive)
41 | Cc1ccc(N(C(=O)CNC(=O)c2ccco2)C(C(=O)NC2CCCC2)c2ccncc2)cc1 (stereo not drawn) | -17% (inactive)
42 | O=C(Nc1ccccc1F)c1ccc2c(c1)OCO2 | -5.7% (inactive)
43 | CC12CCC(C(=O)N(c3cccc(Cl)c3)C1=O)C2(C)C (stereo not drawn) | -3.94% (inactive)
